The record followed here is PubChem BioAssay (NCATS).

Where “and” joins values, the source holds several entries; their conditions need not be identical. Equal values may be shown once. Inconclusive results are not listed. Unmarked numbers belong to inactive results. Calls of active or inactive are those of the source. Unless noted, the call rests on the fitted dose curve; in most records, active means well fitted curve in the direction sought with a large enough effect; inconclusive means small, poorly fitted or top-dose-only effect, or another doubt; inactive means no such curve, though single readings can be large; an effect the other way counts as inactive or inconclusive.

Experiment [1] deals with Cytochrome P450 2C9 (Homo sapiens) (UniProt P11712). Put plainly: Cytochrome P450 family 2 subfamily C member 9 (CYP2C9) small molecule antagonists: luciferase biochemical (cell-free) qHTS assay (AID 1645842; active means well fitted curve in the direction sought with a large enough effect in the repeat runs; an effect the other way counts as inactive or inconclusive; further: nearly all actives have a fitted effect of over 55% in size; further: potency means the concentration at half of the fitted maximal effect; on activity change, negative = inhibition: series mostly up to about 57 µM; on the % scale 0 is the no-effect control and ±100 the full control effect). In outline: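 Luminescence, after 20 min with luciferin detection reagent, reflected CYP2C9 turnover during a 1 h NADPH-driven reaction at 37C. Enzyme-substrate mix contained 0.4% bovine serum albumin and was preincubated with compound 10 min at room temperature.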
Chain of Cytochrome P450 2C9 (Homo sapiens) (P11712 whole entry, looked up): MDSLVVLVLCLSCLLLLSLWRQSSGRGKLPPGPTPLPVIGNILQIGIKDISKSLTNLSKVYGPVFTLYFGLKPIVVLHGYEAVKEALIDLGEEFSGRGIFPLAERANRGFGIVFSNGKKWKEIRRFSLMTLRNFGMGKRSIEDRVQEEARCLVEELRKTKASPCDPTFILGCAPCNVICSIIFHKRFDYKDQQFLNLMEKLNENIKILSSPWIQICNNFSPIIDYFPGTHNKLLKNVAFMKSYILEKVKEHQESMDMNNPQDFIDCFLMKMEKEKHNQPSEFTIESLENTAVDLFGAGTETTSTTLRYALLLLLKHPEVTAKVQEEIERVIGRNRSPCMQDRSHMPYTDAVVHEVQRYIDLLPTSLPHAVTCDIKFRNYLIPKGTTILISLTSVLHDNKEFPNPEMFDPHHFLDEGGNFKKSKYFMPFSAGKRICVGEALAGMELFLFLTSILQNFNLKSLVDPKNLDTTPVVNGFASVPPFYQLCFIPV
In general terms: In qHTS, concentration-response curves come from the screen itself.

Experiment [2] in a line: Primary qHTS for inhibitors of nuclear receptor binding SET domain protein 2 (NSD2) in an isogenic RCH-ACV NSD2 p.E1099K mutant (9B) (AID 1645876). Further: nearly all actives have a fitted effect of over 70% in size. Further: potency means the concentration at half of the fitted maximal effect.
The nature of experiment [3]: Primary qHTS for inhibitors of nuclear receptor binding SET domain protein 2 (NSD2) in an RCH-ACV wild type WT cells (2C) (AID 1645877). Further: nearly all actives have a fitted effect of over 70% in size. Further: potency means the concentration at half of the fitted maximal effect.
The next experiment deals with Papain (Carica papaya) (UniProt P00784). Put plainly: Primary qHTS assay for inhibitors of the protease papain (AID 1645873).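 Further: papain turnover of Z-FR-AMC read as the AMC fluorescence gain over 10 min; series mostly up to about 50 µM; on the % scale 0 is the no-effect control and ±100 the full control effect.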
Chain of Papain (Carica papaya) (P00784 whole entry, looked up): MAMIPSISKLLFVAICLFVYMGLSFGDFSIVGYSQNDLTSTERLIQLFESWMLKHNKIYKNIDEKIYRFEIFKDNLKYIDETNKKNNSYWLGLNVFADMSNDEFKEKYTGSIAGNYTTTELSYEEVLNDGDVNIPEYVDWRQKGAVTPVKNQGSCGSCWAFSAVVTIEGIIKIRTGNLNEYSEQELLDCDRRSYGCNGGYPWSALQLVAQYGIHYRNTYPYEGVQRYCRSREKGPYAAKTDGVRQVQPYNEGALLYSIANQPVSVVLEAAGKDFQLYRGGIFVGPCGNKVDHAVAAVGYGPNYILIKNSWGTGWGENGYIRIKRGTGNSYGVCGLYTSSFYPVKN
Experiment [4] deals with N-terminal Xaa-Pro-Lys N-methyltransferase 1 (Homo sapiens) (UniProt Q9BV86). Put plainly: Confirmatory qHTS for Inhibitors of N-terminal methyltransferase 1 (NTMT1): MTaseGlo Assay (AID 1645874).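 Further: luminescence from SAH made as NTMT1 methylates SPKRIA peptide using SAM; series mostly up to about 100 µM; 0% = DMSO control and -100% = no-enzyme control; nearly all actives have a fitted effect of over 65% in size.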 In outline: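 qHTS format: NTMT1 125 nM, SAM 100 uM, peptide SPKRIA 1 uM final; 15 min compound preincubation, 30 min reaction at room temperature. MTase-Glo luminescence.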
Chain of N-terminal Xaa-Pro-Lys N-methyltransferase 1 (Homo sapiens) (Q9BV86 whole entry, looked up): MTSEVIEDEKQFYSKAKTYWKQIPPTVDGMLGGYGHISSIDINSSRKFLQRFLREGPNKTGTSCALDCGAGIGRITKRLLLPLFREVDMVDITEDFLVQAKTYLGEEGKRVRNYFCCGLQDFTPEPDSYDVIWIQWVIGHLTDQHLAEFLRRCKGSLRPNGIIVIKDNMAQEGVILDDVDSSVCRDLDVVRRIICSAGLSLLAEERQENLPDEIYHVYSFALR

In the case of `COc1cc2c(cc1OC(C)C)[C@H](c1ccc(Cl)cc1)N(c1ccc(N(C)CC3CCC(N4CCN(C)C(=O)C4)CC3)cc1)C(=O)C2` (some centres not stated), the Potency in experiment [1] was 6.74 µM (active); in experiment [2], 1.83 µM (active) and 2.09 µM (active); in experiment [3], 817 nM (active) and 1.18 µM (active).
As to `O=S(=O)(NCc1cccc2ccccc12)c1cc(Cl)c(Oc2cccc(N3CCNCC3)c2)s1`, the Potency is 1.69 µM (active) in experiment [1], 7.28 µM (active) in experiment [2] and 5.78 µM (active) in experiment [3].
Take `CCC1C(=O)N(C)c2cnc(Nc3ccc(C(=O)NC4CCN(C)CC4)cc3OC)nc2N1C1CCCC1` (configuration not stated): the Potency in experiment [1] is 2.13 µM (active); in experiment [2], 0.0073 µM (active); in experiment [3] it was 0.0082 µM (active).
For `O=C(Nc1ccc(Cl)cc1)C1CCCN(C(=O)c2cccc(-c3ccco3)c2)C1` (configuration not stated), in that order: 15.1 µM (active), 14.5 µM (active) and 23 µM (active).
Take `COc1cc2c(cc1-c1c(C)noc1C)ncc1[nH]c(=O)n(C(C)c3ccccn3)c12` (configuration not stated): the Potency in experiment [1] was 5.35 µM (active); in experiment [2], 0.325 µM (active); in experiment [3], 0.325 µM (active).
As to `Oc1cccc(-c2c3nc(c(-c4cccc(O)c4)c4ccc([nH]4)c(-c4cccc(O)c4)c4nc(c(-c5cccc(O)c5)c5ccc2[nH]5)CC4)C=C3)c1`, the Potency in experiment [1] is 11 µM (active); in experiment [2], 8.41 µM (active); in experiment [3], 8.41 µM (active).
Turning to `CCN(CC)C(=O)c1ccc(Nc2nc(OCC3CCCCC3)c3[nH]cnc3n2)cc1`, the figures for the Potency in experiment [1], in experiment [2] and in experiment [3] were 10.7 µM (active), 3.65 µM (active) and 1.83 µM (active), respectively.
On the same counts, the results for `CCCCC1CCC(c2nc(-c3ccncc3)no2)CC1` (configuration not stated) are 5.35 µM (active), “inactive” and “inactive”.
For `COCC(=O)NC/C=C/c1ccc2ncnc(Nc3ccc(Oc4ccc(C)nc4)c(C)c3)c2c1`, in that order: 8.49 µM (active), 20.5 µM (active) and 16.3 µM (active).
Regarding `COc1cc2nc(C3CC3)nc(N3CCN(c4ccccc4OC)CC3)c2cc1OC`, the Potency in experiment [1] was 13.5 µM (active); in experiment [2] it was 16.3 µM (active); in experiment [3], 12.9 µM (active).
On the same counts, the results for `Fc1ccc(-c2nc(C3CCNCC3)sc2-c2ccnc(NC3CC3)n2)cc1` are 16.9 µM (active), 8.17 µM (active) and 6.49 µM (active).
On the same counts, the results for `COc1cc(Br)c(S(=O)(=O)Nc2ccc(Cl)c(O[C@@H]3CCN(C)C3)c2)cc1OC` are 10.7 µM (active), 12.9 µM (active) and 11.5 µM (active).
`CNC1CN(c2ccc3c(=O)c(C(=O)O)cn(-c4nccs4)c3n2)CC1OC` (configuration not stated): the activity change, negative = inhibition in experiment [1] was 4.23% [at 11.5 µM]. Moreover, the Potency in experiment [2] is 0.0836 µM (active); in experiment [3], 0.0297 µM (active).
For the molecule `CN1CCC(c2cn(C)c3ccc(OS(=O)(=O)c4c(F)cccc4F)cc23)CC1`, the Potency was 9.52 µM (active) in experiment [1], 18.3 µM (active) in experiment [2] and 23 µM (active) in experiment [3].
Regarding `Cn1cc(-c2ccc(S(=O)(=O)n3ccc(/C=C/C(=O)Nc4ccccc4N)c3)cc2)cn1`, the Potency was 0.849 µM (active) in experiment [1]; 649 nM (active) and 934 nM (active) in experiment [2]; 649 nM (active) and 833 nM (active) in experiment [3].
`CC1(C(=O)Nc2ccc(F)nc2)CCCN1c1nc(Nc2cc(C3CC3)[nH]n2)c2cccn2n1` (configuration not stated): the Potency in experiment [1] was 10.7 µM (active); in experiment [2], 1.29 µM (active); in experiment [3], 0.649 µM (active).
On the same counts, the results for `N#CC(CCCN1CCC(O)(c2ccc(Cl)cc2)CC1)(c1ccccc1)c1ccccc1` are 23.9 µM (active), 5.15 µM (active) and 6.49 µM (active).
With `NCCCC(=O)O`, the call with Papain (Carica papaya) was inactive.
`O=C([C@@H]1CCCN(c2ccc3[nH]c(C4(n5cc(Cl)cn5)CC4)nc3n2)C1)N1CCCC1`: the Potency entry in experiment [4] and in experiment [3] was “inactive” in each case.
For `COc1cc(CCc2ccc(OCC=C(C)C)cc2)cc(OC)c1OC`, the Potency result in experiment [4] and in experiment [3] was “inactive” in each case.
In the case of `CC(=O)O[C@H]1CC(C)(C)CC2[C@]13CO[C@@]21CCC2[C@@]4(C)CC[C@H](O[C@@H]5OC[C@H](O[C@@H]6O[C@H](CO)[C@@H](O)[C@H](O)[C@H]6O[C@@H]6OC[C@@H](O)[C@H](O)[C@H]6O)[C@H](O)[C@H]5O[C@@H]5O[C@H](CO)[C@@H](O)[C@H](O)[C@H]5O)[C@@](C)(CO)C4CC[C@@]2(C)[C@]1(C)C[C@H]3O` (some centres not stated), the Potency in experiment [2] is 2.45 µM (active); in experiment [3], 3.88 µM (active).
Regarding `C1=C/COCc2cc(ccc2OCCN2CCCC2)Nc2nccc(n2)-c2cccc(c2)COC/1`, the Potency is 325 nM (active) and 417 nM (active) in experiment [2]; 258 nM (active) and 417 nM (active) in experiment [3].
Take `C=C1C(=O)OC2/C=C(\COC(C)=O)CC/C=C(\C=O)CC(OC(=O)CC(C)C)C12` (configuration not stated): the Potency in experiment [2] is 2.24 µM (active); in experiment [3] it was 1.59 µM (active).
